Bioassay records from PubChem.
ATXN2 expr inh = Primary qHTS for Inhibitors of ATXN expression; HEK-293 ATXN2-luciferase reporter, luminescence, 24 h; actives 0.72% (n = 360,000); AID 1745845, 2022; Potency, µM (series often up to 57 µM), without a hit: top-dose activity change, negative = inhibition, hits mostly inhibitors; also: potency is read from the fitted curve at half-maximal effect; % is scaled to controls: 0 for no effect and ±100 for the full control effect; nearly all actives have a fitted effect of over 55% in size
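ATXN2-luciferase reporter cells (luciferase flanked by upstream and downstream ATXN2 gene portions) were treated 24 h at 37 °C with compounds at up to 57 uM. SteadyGlo luminescence gave expression; GF-AFC fluorescence gave viability.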
ATXN viability = Viability Counterscreen for Primary qHTS for Inhibitors of ATXN expression; S2 cells (HEK-293 line with an ATXN2-luciferase reporter) viability, CellTiter-Fluor protease fluorescence, 24 h; Potency, µM (doses to about 56.7 µM), most hits filed as cytotoxic; AID 651635, 2014; actives 0.49% (n = 400,000); also: potency is read from the fitted curve at half-maximal effect; nearly all actives have a fitted effect of over 40% in size
USP1-UAF1 inh = Inhibitors of USP1/UAF1: Primary Screen; Potency, µM (titrated, usually from 57.1 µM), without a hit: top-dose activity change, negative = inhibition, most hits filed as inhibitors; Ubiquitin carboxyl-terminal hydrolase 1 (Homo sapiens), O94782; actives 0.23% (n = 390,000); recombinant USP1/UAF1, Ub-Rhodamine cleavage fluorescence; also: potency is read from the fitted curve at half-maximal effect; % is scaled to controls: 0 for no effect and ±100 for the full control effect; nearly all actives have a fitted effect of over 60% in size
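USP1/UAF1 complex (1 nM) preincubated 15 min at room temperature with compound, then Ub-Rho substrate (150 nM final) added. Kinetic fluorescence at 480/540 nm over 6 reads at 60 s intervals; 50 mM HEPES pH 7.8, 0.5 mM EDTA, 0.1 mg/ml BSA, 1 mM TCEP, 0.01% Tween-20.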
USP2a block = qHTS Assay for Inhibitors of Ubiquitin-specific Protease USP2a Using CHOP2 as the Reporter. Potency, µM (top dose mostly 38.3 µM), inactives show at the highest dose activity change, negative = inhibition, usual class: inhibitors. USP2 core, Ub-CHOP2 coupled fluorogenic reporter, 485/531. AID 463254, 2010. actives 0.01% (n = 330,000);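 also: potency is read from the fitted curve at half-maximal effect; plate controls were DMSO wells for no effect and full inhibition by NEM control for full effect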
Target sequence (O75604 whole entry, looked up): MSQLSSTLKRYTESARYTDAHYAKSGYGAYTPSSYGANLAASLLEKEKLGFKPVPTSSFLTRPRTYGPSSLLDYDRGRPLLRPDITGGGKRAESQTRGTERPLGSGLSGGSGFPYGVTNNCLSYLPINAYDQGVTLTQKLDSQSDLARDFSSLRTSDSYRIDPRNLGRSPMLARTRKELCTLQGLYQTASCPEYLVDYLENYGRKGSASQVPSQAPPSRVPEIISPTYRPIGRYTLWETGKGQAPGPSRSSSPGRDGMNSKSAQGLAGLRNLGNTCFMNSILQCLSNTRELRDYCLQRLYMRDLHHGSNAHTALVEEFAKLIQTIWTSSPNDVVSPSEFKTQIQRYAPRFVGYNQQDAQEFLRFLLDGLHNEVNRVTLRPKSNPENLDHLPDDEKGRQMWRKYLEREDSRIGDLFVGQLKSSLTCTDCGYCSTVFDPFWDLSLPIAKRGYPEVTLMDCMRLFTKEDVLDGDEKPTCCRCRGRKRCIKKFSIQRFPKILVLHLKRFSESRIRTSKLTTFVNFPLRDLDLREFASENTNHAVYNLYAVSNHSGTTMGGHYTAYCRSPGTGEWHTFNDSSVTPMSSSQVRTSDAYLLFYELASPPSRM
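Deubiquitinase activity read as fluorescence (485/531 nm) after Ub-CHOP2 cleavage activates the enterokinase reporter on its substrate; USP2 core 10nM, Ub-CHOP2 and substrate 25nM each, 30min compound preincubation then 60min RT; data normalized to NEM, curves fitted.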
IL1B secr inh = qHTS for Inhibitors of Inflammasome Signaling: IL-1-beta AlphaLISA Primary Screen; THP-1 LPS/ATP IL-1B secretion, AlphaLISA, 16 h; hits give low values; activity change, % at 57.5 µM; actives 4.7% (n = 360,000); AID 743279, 2014; in the data active = activity change below about -50%; inconclusive = mostly about -30% to -49%; also: % is scaled to controls: 0 for no effect and ±100 for the full control effect
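THP-1 cells pretreated 1 hr with compounds (up to 57.5 uM final), then stimulated with LPS (250 ng/mL final) plus ATP (1.25 mM final); secreted IL-1B measured by AlphaLISA after 16 hr, decreased signal indicating inhibition.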
Active calls of the source: *; i = inactive; ? = inconclusive; · = no result shown; [ ] = remark or other dose. This is a sample that favours compounds with a hit; in the whole collection about 4.8% have one here. Unless noted, calls follow the shape of the dose curve; as a rule, active = well fitted curve in the direction sought with a large enough effect; inconclusive = small, poorly fitted or top-dose-only effect, or another doubt; inactive = no such curve, though single readings can be large; an effect the other way counts as inactive or inconclusive.

SMILES	ATXN2 expr inh	ATXN viability	USP1-UAF1 inh	USP2a block	IL1B secr inh
CN(c1ccccc1)c1ccc(/C=N/NC(=O)CC#N)cc1	13µM*	i	-3%	1%	16
CCOC(=O)C1CCCN(CCC(=O)Nc2ccc(Br)cc2)C1 (stereo not given)	-9%	i	-14%	-1%	-60*
O=C(Nc1ccccc1F)c1ccc([N+](=O)[O-])s1	-25%	i	-8%	0%	-68*
COC(=O)C1CCN(Cc2ccc3c(c2)CN(C(=O)c2cc(-c4ccc(C)o4)[nH]n2)CCO3)CC1	·	i	·	·	·
COc1ccccc1-c1nnc(Sc2nc([N+](=O)[O-])nn2C)o1	10µM*	·	-11%	5%	-100*
CCOc1cc(C=C(C#N)C#N)ccc1Oc1ccc([N+](=O)[O-])cn1	-15%	?	-33%	-1%	-29
O=C(Nc1cccnc1)C1(F)C(F)(F)C(F)(F)C(F)(F)C(F)(F)C1(F)F	-3%	i	-18%	4%	-67*
O=C(NCCNC(=O)Oc1cccc2ccccc12)Oc1cccc2ccccc12	11%	i	?	·	30
Cc1ccccc1NC1=C/C(=N\S(=O)(=O)c2cccs2)c2ccccc2C1=O	7.9µM*	6.3µM*	2.2µM*	0%	-94*
COCCn1c(SCC(=O)Nc2cccnc2Cl)nc2cc(Cl)ccc2c1=O	-8%	i	-7%	-1%	-11
Cc1cnc(C)c(-c2cc(F)cc3c2OC(CNC(=O)Cc2ccccc2C)C3)n1 (stereo not given)	·	i	·	·	·
O=C(Nc1cc(Cl)cc(Cl)c1)c1ccc(Cn2c(=O)[nH]c3ccsc3c2=O)cc1	-24%	19µM*	-20%	5%	?
N#CC(C#N)=C1C=C2C=C(N3CCCCCC3)CCC2CC1 (stereo not given)	·	i	4µM*	?	-9
COc1ccccc1/C=C/C=C1\Oc2c(ccc(O)c2CN2CCN(CCO)CC2)C1=O	46%	i	32µM*	?	?
COC(=O)C1=C(C)NC(COC(N)=O)=C(C(=O)OC(C)C)C1c1cccc(Cl)c1Cl (stereo not given)	-29%	?	·	·	·
CCN(CC)c1ccc2nc3ccc(N)cc3[n+](-c3ccccc3)c2c1	13µM*	16µM*	-20%	-1%	-6
O=[N+]([O-])c1ccc(Cc2ccccn2)cc1	1%	i	-9%	-3%	25
O=c1[nH]c(CN2CCN(C/C=C/c3ccccc3)CC2)nc2cc(Cl)ccc12	-25%	?	-15%	1%	-72*
C=CCOc1ccc(Br)cc1CNC(C)(C)CO	·	i	-17%	9%	-7
O=C(CN1C(=O)/C(=C/c2ccccc2Cl)SC1=S)NC1C=CS(=O)(=O)C1 (stereo not given)	12%	i	-23%	-1%	-79*
CC(C)(C)c1ccc(S(=O)(=O)NCC(=O)N2CCCC2)cc1	-7%	i	-7%	0%	-10
N#Cc1c(NCCN)nc(-c2ccccc2)c2c1CCCC2	-12%	?	-13%	-4%	-55*
CCOC(=O)c1cc(=O)c2c(OCC(COc3cccc4oc(C(=O)OCC)cc(=O)c34)OC(=O)[C@@H](N)CCCCN)cccc2o1	3%	i	·	·	·
Cc1ccc(Cl)cc1N1CCN(C(=O)Cn2ccc3ccccc3c2=O)CC1	-21%	i	-6%	-9%	-66*
CCn1nc([N+](=O)[O-])c(C(C#N)c2nc3ccccc3n2C)c(Cl)c1=O (stereo not given)	-3%	i	-19%	1%	-94*
SMILES	ATXN2 expr inh	ATXN viability	USP1-UAF1 inh	USP2a block	IL1B secr inh
Cc1ccc(/C=C/C(=O)NCC2COc3ccccc3O2)o1 (stereo not given)	-22%[11.3 µM]	i	-1%	4%	-53*
CN(C)c1ccc(N=C/C=C2\N(C)c3ccccc3C2(C)C)cc1	-1%	?	-21%	-1%	-89*
O=C(N/N=C/c1c[nH]c2ccccc12)c1cccc(Cl)c1	·	i	-15%	2%	-2
CC(C)C(=O)Nc1ccc2nc(SCC(=O)N3CCc4ccccc43)sc2c1	?	?	-12%	·	·
CN(C)CCCNc1c2c(nc3ccccc13)CCC2	·	?	-13%	1%	-69*
Cn1c(SCCC#N)nnc1-c1ccc(F)cc1	·	·	·	1%	·
O=C(N/N=C/c1cc([N+](=O)[O-])ccc1O)c1cc(-c2ccccc2)nc2ccccc12	10µM*	?	-22%	-1%	11
O=C(Nc1ccccc1)Nc1ccc(-c2ccc(C(=O)[C@H]3CCC[C@H]3C(=O)O)cc2)cc1	26%	·	·	·	·
Cc1ccccc1OCC(=O)Nc1ccc(Cc2ccncc2)cc1	?	i	-8%	-5%	-77*
COc1ccc(OC)c(C=C2CCc3ccccc3C2=O)c1	0%	?	·	·	-2
COc1ccccc1N(CC(=O)N/N=C/c1c(O)ccc2ccccc12)S(C)(=O)=O	8.9µM*	i	-20%	4%	-7
CC(=O)N1CCC2(CC1)CC(=O)c1cc(Cl)ccc1O2	-4%	i	-16%	·	16
Cc1ccc(C(=O)NC2(C(F)(F)F)NC(=O)N(c3ccc(Cl)cc3)C2=O)cc1 (stereo not given)	0%	i	-26%	1%	-61*
Cc1ccccc1NC(=O)CSc1ncc2c(n1)-c1ccccc1N(C)S2(=O)=O	-6%	i	7%	·	·
O=c1cc(-c2ccccc2)nc(Sc2ccc([N+](=O)[O-])cc2[N+](=O)[O-])[nH]1	20%	i	-13%	·	-63*
CCOc1ccc(S(=O)(=O)NCCc2ccccn2)cc1	0%	i	-15%	2%	6
CCc1ccc(/C=C(\C#N)C(=O)NC2CCS(=O)(=O)C2)cc1 (stereo not given)	-1%	i	-2%	4%	-16
COC(=O)c1ccccc1NC(=S)N(Cc1ccc2c(c1)OCO2)Cc1cc2ccc(C)cc2[nH]c1=O	-18%	i	-13%	-4%	-16
COCCSc1nnc(NC(=O)CS(=O)(=O)c2ccc(C)cc2)s1	-20%	i	-16%	0%	3
O=C(Nc1ccccn1)c1ccc(-c2ccccc2)cc1	?	i	-6%	-4%	-59*
COc1cccc(-c2csc(N3CCN(C(=S)Nc4cccc(Cl)c4)CC3)n2)c1	?	?	-18%	1%	-81*
